From PubChem BioAssay (NCI)
About 83,000 compounds went through this panel and 20% of them were active in at least one assay; those are over-represented in the sample as a whole.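 Negative percent growth values reflect cell death: -40 means 40% of the cells present at the start died, and -100 means all died.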 Values without a mark were called inactive. Calls of active or inactive are those of the source. Rule for the calls: active = growth percent below 10; inactive = the rest.

The compounds below were run on SNB-75 CNS (assay: NCI-60 one-dose screen, 48 h (100 = growth as untreated, 0 = no growth, -100 = all killed)). Conditions: 10 µM.

| Structure (SMILES) | growth |
| --- | --- |
| CN(C)c1cccc2c(S(=O)(=O)Nc3cccc(-c4csc(NC(=O)CCCCCN5CCN(c6cc7c(cc6F)C(=O)N(C6CCC(=O)NC6=O)C7=O)CC5)n4)c3)cccc12 (configuration not stated) | 60.5% |
| CC(=C(c1ccc(OCCN2CCCCC2)cc1)c1ccc(OCCN2CCCCC2)cc1)c1ccccc1 | 84.1% |
| CC[C@@]1(O)C(=O)OCc2c1cc1n(c2=O)Cc2c-1nc1cc(F)c(C)c3c1c2[C@@H](N)CC3 | -26.1% (active) |
| O=C(Cn1cc(CSc2nnc3oc4ccccc4n23)nn1)Nc1cccc(Cl)c1 | 51% |
| C=C(C)[C@@H]1CC[C@]2(C(=O)OC)CC[C@]3(C)[C@H](CC[C@@H]4[C@@]5(C)CC[C@H](N)C(C)(C)[C@@H]5CC[C@]43C)[C@@H]12 | -91.5% (active) |
| COc1ccc(-c2nc(S(=O)(=O)c3ccc(C)cc3)c(S(C)(=O)=O)o2)cc1 | 43.6% |
| CCN1CCN(c2ccc(NC(=O)Nc3ccc(-c4cc(C(=O)NC(C)C)c5ncccc5n4)cc3)cc2C(F)(F)F)CC1 | -94.3% (active) |
| C=C[C@H]1[C@H](O[C@@H]2OC(CO)[C@@H](O)[C@H](O)C2OC(=O)c2c(O)cc(O)cc2-c2cccc(O)c2)OC=C2C(=O)OCC[C@H]21 (some centres not stated) | 93.2% |
| COc1ccc(C(C)=C(c2ccc(OCCCN(C)C)cc2)c2ccc(OCCCN(C)C)cc2)cc1 | -95.3% (active) |
| CC1(C)CC[C@]23CC[C@]4(C)[C@H](CC[C@@H]5[C@@]6(C)CC[C@H](N)C(C)(C)[C@@H]6CC[C@]54C)[C@H]2[C@H]1OC3=O | -75.3% (active) |
| CCN1CCN(c2ccc(NC(=O)Nc3ccc(-c4cc(C(=O)NC)c5ncccc5n4)cc3)cc2C(F)(F)F)CC1 | -95% (active) |
| COc1ccc2[nH]c(O)c(N=NC(=O)c3cc(-c4ccc(C)cc4)nc4ccccc34)c2c1 | 95.4% |
| O=C(Cn1cc(CSc2nnc3oc4ccccc4n23)nn1)Nc1ccc(Br)cc1 | -24.5% (active) |
| CN1CCN(c2ccc(Nc3nc(N4CCN(S(=O)(=O)c5ccc(F)cc5)CC4)c4sccc4n3)cc2)CC1 | -97.9% (active) |
| COc1ccccc1NCc1ccc(CO)n1-c1ccc(C)cc1 | 80.2% |
| CC(=C(c1ccc(OCCCN(C)C)cc1)c1ccc(OCCCN(C)C)cc1)c1ccccc1 | -77.5% (active) |
| CN1CCN(c2ccc(Nc3nc(NCCCNC(=O)c4ccccc4)c4sccc4n3)cc2)CC1 | 110% |
| CCCCCc1ccc(S(=O)(=O)N(C(C)=O)c2cc(-c3csc(N(C)C(C)=O)n3)ccc2N2CCN(C)CC2)cc1 | 73% |
| C=C1CC[C@H](C(=C)C)[C@H]2C=C(C)C(=O)C3=C(C(=O)[C@@](C)(O)C3)[C@H]12 | -71% (active) |
| CC(=O)Nc1nc(-c2ccc(N3CCN(C)CC3)c(NS(=O)(=O)c3cccc4c(N(C)C)cccc34)c2)cs1 | 56.5% |
| CNC(=O)c1cccc(N2CCc3c2ccc(NC(=O)Nc2ccc(N4CCN(C)CC4)c(C(F)(F)F)c2)c3F)c1 | 7.71% (active) |
| CN1CCN(c2ccc(Nc3nc(N4CCN(S(=O)(=O)c5ccc(Cl)cc5)CC4)c4sccc4n3)cc2)CC1 | 67.1% |
| CC1(C)CC[C@]2(C(=O)NCCCNCCCCNCCCN)CC[C@]3(C)C(=CC[C@@H]4[C@@]5(C)Cc6c([nH]c7ccccc67)C(C)(C)[C@@H]5CC[C@]43C)[C@H]2C1 | 101% |
| C=CC(=O)Nc1nc(-c2cccc(NS(=O)(=O)c3cccc4c(N(C)C)cccc34)c2)cs1 | 5.83% (active) |
| COC1CC(Cn2cc(COc3ccc4ccc(=O)oc4c3)nn2)C(OCc2ccccc2)C(OCc2ccccc2)C1OCc1ccccc1 (configuration not stated) | 92.5% |

What follows are compounds tested on SNB-19 CNS in the same assay as above. Conditions: 10 µM.

| Structure (SMILES) | growth |
| --- | --- |
| Cc1ccc(C(=O)NCCCNc2nc(Nc3ccc(N4CCN(C)CC4)cc3)nc3ccsc23)cc1 | 71.6% |
| O=C(c1ccc(-n2c(=O)[nH]c3ccccc3c2=O)cc1)N1CCOCC1 | 95.5% |
| O=S(=O)(c1ccc(Cl)cc1)c1nc(-c2ccccc2)oc1S(=O)(=O)c1ccc(Cl)cc1 | 94.9% |
| Cc1ccc(C(C)C)cc1NC(=O)c1ccccc1N(C)C | 93% |
| COc1ccc2[nH]c(O)c(N=NC(=O)COc3ccc(NC(=O)Nc4ccc(Cl)c(Cl)c4)cc3)c2c1 | 7.22% (active) |
| COc1cccc(-c2nn(-c3ccccc3)cc2-c2ccnc(NCCCNC(=O)Nc3ccc(F)cc3)c2)c1 | 6% (active) |
| CN1CCN(c2ccc(Nc3nc(NCCCNC(=O)c4ccc(F)cc4)c4sccc4n3)cc2)CC1 | 86% |
| CC1(C)CC[C@]2(C(=O)Nc3ccccc3)CC[C@]3(C)C(=CC[C@@H]4[C@@]5(C)CC[C@H](N)C(C)(C)[C@@H]5CC[C@]43C)[C@H]2C1 | 100% |
| C[C@H]1[C@H](C)CC[C@]2(COC(=O)CCC(=O)NCC#CCN3CCNCC3)CC[C@]3(C)C(=CC[C@@H]4[C@@]5(C)CCCNC(C)(C)[C@@H]5CC[C@]43C)[C@H]12 | 60% |
| O=C(Nc1ccncc1)c1ccc(-n2c(=O)[nH]c3ccccc3c2=O)cc1 | 91.1% |
| Cc1ccc(C(C)C)cc1NC(=O)c1ccccc1O | 37.2% |
| CCCS(=O)(=O)c1oc(-c2ccc(F)cc2)nc1S(=O)(=O)c1ccc(F)cc1 | 82.6% |
| CN(C)c1cccc2c(S(=O)(=O)Nc3cccc(-c4csc(NC(=O)CCCCCN5CCN(c6cc7c(cc6F)C(=O)N(C6CCC(=O)NC6=O)C7=O)CC5)n4)c3)cccc12 (configuration not stated) | 92.8% |
| CC(=C(c1ccc(OCCN2CCCCC2)cc1)c1ccc(OCCN2CCCCC2)cc1)c1ccccc1 | 38.7% |
| CC[C@@]1(O)C(=O)OCc2c1cc1n(c2=O)Cc2c-1nc1cc(F)c(C)c3c1c2[C@@H](N)CC3 | 1.87% (active) |
| O=C(Cn1cc(CSc2nnc3oc4ccccc4n23)nn1)Nc1cccc(Cl)c1 | 74.5% |
| C=C(C)[C@@H]1CC[C@]2(C(=O)OC)CC[C@]3(C)[C@H](CC[C@@H]4[C@@]5(C)CC[C@H](N)C(C)(C)[C@@H]5CC[C@]43C)[C@@H]12 | -99.3% (active) |
| COc1ccc(-c2nc(S(=O)(=O)c3ccc(C)cc3)c(S(C)(=O)=O)o2)cc1 | 65.5% |
| CCN1CCN(c2ccc(NC(=O)Nc3ccc(-c4cc(C(=O)NC(C)C)c5ncccc5n4)cc3)cc2C(F)(F)F)CC1 | -81.7% (active) |

| Structure (SMILES) | growth |
| --- | --- |
| C=C[C@H]1[C@H](O[C@@H]2OC(CO)[C@@H](O)[C@H](O)C2OC(=O)c2c(O)cc(O)cc2-c2cccc(O)c2)OC=C2C(=O)OCC[C@H]21 (some centres not stated) | 97.2% |
| COc1ccc(C(C)=C(c2ccc(OCCCN(C)C)cc2)c2ccc(OCCCN(C)C)cc2)cc1 | -97.4% (active) |
| CC1(C)CC[C@]23CC[C@]4(C)[C@H](CC[C@@H]5[C@@]6(C)CC[C@H](N)C(C)(C)[C@@H]6CC[C@]54C)[C@H]2[C@H]1OC3=O | -98.7% (active) |
| CCN1CCN(c2ccc(NC(=O)Nc3ccc(-c4cc(C(=O)NC)c5ncccc5n4)cc3)cc2C(F)(F)F)CC1 | -100% (active) |
| COc1ccc2[nH]c(O)c(N=NC(=O)c3cc(-c4ccc(C)cc4)nc4ccccc34)c2c1 | 95.1% |
| O=C(Cn1cc(CSc2nnc3oc4ccccc4n23)nn1)Nc1ccc(Br)cc1 | 24.7% |
| CN1CCN(c2ccc(Nc3nc(N4CCN(S(=O)(=O)c5ccc(F)cc5)CC4)c4sccc4n3)cc2)CC1 | -98.1% (active) |
| COc1ccccc1NCc1ccc(CO)n1-c1ccc(C)cc1 | 94.9% |
| CC(=C(c1ccc(OCCCN(C)C)cc1)c1ccc(OCCCN(C)C)cc1)c1ccccc1 | -98.1% (active) |
| CN1CCN(c2ccc(Nc3nc(NCCCNC(=O)c4ccccc4)c4sccc4n3)cc2)CC1 | 95.5% |
| CCCCCc1ccc(S(=O)(=O)N(C(C)=O)c2cc(-c3csc(N(C)C(C)=O)n3)ccc2N2CCN(C)CC2)cc1 | 32.2% |
| C=C1CC[C@H](C(=C)C)[C@H]2C=C(C)C(=O)C3=C(C(=O)[C@@](C)(O)C3)[C@H]12 | -90.9% (active) |
| CC(=O)Nc1nc(-c2ccc(N3CCN(C)CC3)c(NS(=O)(=O)c3cccc4c(N(C)C)cccc34)c2)cs1 | 58.8% |
| CNC(=O)c1cccc(N2CCc3c2ccc(NC(=O)Nc2ccc(N4CCN(C)CC4)c(C(F)(F)F)c2)c3F)c1 | -84.7% (active) |
| CN1CCN(c2ccc(Nc3nc(N4CCN(S(=O)(=O)c5ccc(Cl)cc5)CC4)c4sccc4n3)cc2)CC1 | 28.4% |
| CC1(C)CC[C@]2(C(=O)NCCCNCCCCNCCCN)CC[C@]3(C)C(=CC[C@@H]4[C@@]5(C)Cc6c([nH]c7ccccc67)C(C)(C)[C@@H]5CC[C@]43C)[C@H]2C1 | 57.9% |
| C=CC(=O)Nc1nc(-c2cccc(NS(=O)(=O)c3cccc4c(N(C)C)cccc34)c2)cs1 | 15.6% |
| COC1CC(Cn2cc(COc3ccc4ccc(=O)oc4c3)nn2)C(OCc2ccccc2)C(OCc2ccccc2)C1OCc1ccccc1 (configuration not stated) | 95.1% |
